According to PubChem BioAssay (NCI):
About 83,000 compounds went through this panel and 20% of them were active in at least one assay; those are over-represented in the sample as a whole.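 Results are percent growth after 48 hours of single-concentration exposure. 100 means growth as in untreated cells, lower positive values show inhibition; negative values down to -100 show cell death.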 Active and inactive are the calls of the source. The calls were made as follows: active = growth percent below 10; inactive = the rest.

Tests used:
Assay in all cases: NCI-60 one-dose screen, 48 h (100 = growth as untreated, 0 = no growth, -100 = all killed)
Conditions in all cases: 10 µM unless noted
[1] = test system: SR leukemia
[2] = test system: RPMI-8226 leukemia
[3] = test system: OVCAR-8 ovarian
[4] = test system: OVCAR-5 ovarian
[5] = test system: OVCAR-4 ovarian
[6] = test system: SK-OV-3 ovarian
[7] = test system: IGROV1 ovarian
[8] = test system: OVCAR-3 ovarian
[9] = test system: HS 578T breast
[10] = test system: NCI/ADR-RES ovarian
[11] = test system: T-47D breast
[12] = test system: BT-549 breast
[13] = test system: MDA-MB-435 melanoma
[14] = test system: SW-620 colon
[15] = test system: MCF7 breast
[16] = test system: HCT-116 colon
[17] = test system: HCC-2998 colon
[18] = test system: KM12 colon

Measured: growth

COc1ccc2c(c1)[n+](=O)c(C(=O)/C=C/c1cc(OC)c(OC)c(OC)c1)c(C)n2[O-]
active: [7] -27.6%
inactive: [1] 29.5% | [2] 32.3% | [3] 57.4% | [4] 102% | [5] 72.3% | [6] 82.3% | [8] 102% | [9] 63.4% | [10] 73% | [11] 60.1% | [12] 28.8% | [13] 69.5% | [14] 72.4% | [15] 45.6% | [16] 50.3% | [17] 98.1% | [18] 88.6%

O=CNc1ccc2c(c1)Cc1cc([N+](=O)[O-])ccc1-2
active: [10] 3.1% | [13] -27.9%
inactive: [1] 31.6% | [2] 35.6% | [3] 41.3% | [4] 36.2% | [5] 74.5% | [6] 12.8% | [7] 30.7% | [8] 16.1% | [9] 40.1% | [11] 29.1% | [12] 16.5% | [14] 32.4% | [15] 16.3% | [16] 11.7% | [18] 13.9%

CCOc1nc(-c2ccco2)n2nc(-c3ccco3)cc2n1
inactive: [1] 123% | [2] 84.4% | [3] 97% | [4] 108% | [5] 87.2% | [6] 110% | [7] 106% | [8] 122% | [9] 95.7% | [10] 99.5% | [11] 84% | [12] 119% | [13] 114% | [14] 107% | [15] 39.8% | [16] 108% | [17] 123% | [18] 91.7%

CCOC(=O)/C(=C/CC/C(C)=C/CC/C(C)=C/CCc1ccoc1)CC(=O)N1CCCCC1
active: [2] -5.3%
inactive: [1] 19.8% | [3] 72.4% | [4] 64.6% | [5] 64.8% | [6] 84.4% | [7] 77.8% | [8] 12.5% | [9] 74.3% | [10] 50.6% | [11] 27.7% | [12] 88% | [13] 34.1% | [14] 64.6% | [15] 32% | [16] 44.9% | [18] 49%

O=C1C=CC(=O)N1c1ccccc1N1C(=O)C=CC1=O
inactive: [1] 92% | [2] 124% | [3] 107% | [4] 93.4% | [5] 116% | [6] 103% | [7] 95.3% | [8] 103% | [9] 104% | [10] 119% | [11] 102% | [12] 104% | [13] 122% | [14] 57.9% | [15] 97.1% | [16] 105% | [18] 117%

CC(NC(N)=S)c1ccccc1 (stereo unspecified)
inactive: [1] 100% | [2] 116% | [3] 106% | [4] 97.5% | [5] 106% | [6] 99.3% | [7] 110% | [8] 111% | [9] 98.9% | [10] 106% | [11] 89.6% | [12] 118% | [13] 106% | [14] 98.7% | [15] 94.5% | [16] 107% | [18] 104%

O=C(Nc1ccc2c(c1)C(=O)c1ccccc1-2)c1ccccc1
inactive: [1] 81.7% | [2] 63.5% | [3] 37.8% | [4] 85.9% | [5] 15.9% | [6] 110% | [7] 73.4% | [8] 79.5% | [9] 90.6% | [10] 70.4% | [11] 73.2% | [12] 104% | [13] 101% | [14] 55.4% | [15] 48% | [18] 87.3%
active: [16] -20.7%

C/C(=C\CCc1ccoc1)CC/C=C(\C)CCCN1CCSCC1
inactive: [1] 45.6% | [2] 38.2% | [3] 89.8% | [4] 70.1% | [5] 75.3% | [6] 84.6% | [7] 93.7% | [8] 44.4% | [9] 98.1% | [10] 73.8% | [11] 60.9% | [12] 77.7% | [13] 91.1% | [14] 86.1% | [15] 43.2% | [16] 53.8% | [17] 74.6% | [18] 81%

ICCC(c1ccccc1)(c1ccccc1)c1ccccc1
active: [1] -28.7%
inactive: [2] 20% | [3] 70.8% | [4] 82.6% | [5] 50.8% | [6] 74.6% | [7] 61.7% | [8] 58.1% | [9] 48.3% | [10] 74.6% | [11] 39.2% | [12] 54.6% | [13] 35.9% | [14] 80.7% | [15] 35.1% | [16] 33.2% | [18] 57.7%

C[C@@H]1C[C@@H]([C@@H](CC2CC(=O)NC(=O)C2)OC(=O)CC(=O)c2ccccc2)C(=O)[C@@H](C)C1
inactive: [1] 31.1% | [2] 17.4% | [3] 12.5% | [4] 16.8% | [5] 20.2% | [8] 19.4% | [9] 19.4% | [10] 10.3% | [12] 14.6% | [13] 11.6% | [14] 15.1% | [15] 14.7% | [18] 12%
active: [6] -3.27% | [7] -10.4% | [11] -2.63% | [16] 5.68%

Oc1ccc(/C=N/Nc2nc3ccccc3s2)c(O)c1
inactive: [2] 37.4% | [3] 26.6% | [4] 47.1% | [5] 21.5% | [7] 22.3% | [8] 18.6% | [9] 49.2% | [10] 17.7% | [11] 26.8% | [12] 43.8% | [13] 39.7% | [14] 41.9% | [15] 26.5% | [16] 25.2% | [18] 15.7%
active: [1] 6.63% | [6] 8.68%

O=C1NCCc2c1noc2-c1ccccc1
inactive: [1] 103% | [2] 113% | [3] 109% | [4] 103% | [5] 114% | [6] 91.3% | [7] 99.5% | [8] 113% | [9] 111% | [10] 98.6% | [11] 89.3% | [12] 97% | [13] 106% | [14] 109% | [15] 92.9% | [16] 88.3% | [17] 99.9% | [18] 103%

COc1ccc(-c2cnc(SCC(=O)Nc3ccc(-c4nc5ccccc5s4)cc3)n2-c2ccc(OC)cc2)cc1
inactive: [1] 99.5% | [2] 113% | [3] 105% | [4] 99% | [5] 111% | [6] 111% | [7] 91.5% | [8] 109% | [9] 105% | [10] 107% | [11] 93.1% | [12] 108% | [13] 114% | [14] 110% | [15] 47.4% | [16] 107% | [18] 113%

Cc1n(Cc2ccc3ccccc3c2)c2ccccc2[n+]1Cc1ccc2ccccc2c1
inactive: [10] 82.4%
active: [1] -35.5% | [2] -57.7% | [3] -31.1% | [4] -46.4% | [5] -7.76% | [6] -18.4% | [7] -61.8% | [8] -78.1% | [9] -0.489% | [11] -3.2% | [12] -79.7% | [13] -72.8% | [14] -60.7% | [15] -70.9% | [16] -91% | [17] -87% | [18] -77.7%

COc1ccc2ncccc2c1Cc1c(OC)ccc2ncccc12
inactive: [1] 25.7% | [2] 69.2% | [3] 87.3% | [4] 91.4% | [5] 83.3% | [6] 83.6% | [7] 64.1% | [8] 72.9% | [9] 72.6% | [10] 40.8% | [11] 59.8% | [12] 90.3% | [13] 12.4% | [14] 40.5% | [15] 57% | [16] 59.2% | [18] 52.1%

CCOC(=O)OCC(=O)[C@@]1(O)CC[C@H]2[C@@H]3CCC4=CC(=O)CC[C@]4(C)[C@H]3[C@@H](O)C[C@@]21C
inactive: [1] 109% | [2] 64.3% | [3] 94.5% | [4] 83.2% | [5] 104% | [6] 68.4% | [7] 87.5% | [8] 112% | [9] 123% | [10] 91% | [11] 91.4% | [12] 101% | [13] 111% | [14] 98.3% | [15] 94.9% | [16] 98.3% | [18] 106%

Oc1c(Cl)cc(Oc2cc(Cl)c(O)c(CN3CCOCC3)c2)cc1CN1CCOCC1
inactive: [1] 80.2% | [2] 91% | [3] 94.8% | [4] 98% | [5] 88.2% | [6] 101% | [7] 92.5% | [8] 94.5% | [9] 93.5% | [10] 84.8% | [11] 69.7% | [12] 96.5% | [13] 101% | [14] 98.3% | [15] 94.4% | [16] 87% | [18] 102%

O=C(CC(C(=O)c1ccccc1)N1CCN(Cc2ccccc2)CC1)c1ccccc1 (stereo unspecified)
inactive: [1] 57.2% | [2] 28.7% | [3] 90.7% | [4] 86.3% | [5] 86.5% | [6] 112% | [7] 119% | [8] 58.8% | [9] 92.5% | [10] 97.1% | [11] 45.6% | [12] 101% | [13] 109% | [14] 11.8% | [15] 52.1% | [16] 22.8% | [18] 101%
